D1 antagonist: antagonists of human D1 dopamine receptor; P21728; AID 504652; activity change, negative = inhibition, % at 10 µM; HEK293 TREx D1 cells, calcium flux, dopamine EC80; hits give low values; 360,000 tested, 3.2% active; in the data active means activity change below about -30%; further: on the % scale 0 is the no-effect control and ±100 the full control effect
Target sequence (P21728 whole entry, looked up): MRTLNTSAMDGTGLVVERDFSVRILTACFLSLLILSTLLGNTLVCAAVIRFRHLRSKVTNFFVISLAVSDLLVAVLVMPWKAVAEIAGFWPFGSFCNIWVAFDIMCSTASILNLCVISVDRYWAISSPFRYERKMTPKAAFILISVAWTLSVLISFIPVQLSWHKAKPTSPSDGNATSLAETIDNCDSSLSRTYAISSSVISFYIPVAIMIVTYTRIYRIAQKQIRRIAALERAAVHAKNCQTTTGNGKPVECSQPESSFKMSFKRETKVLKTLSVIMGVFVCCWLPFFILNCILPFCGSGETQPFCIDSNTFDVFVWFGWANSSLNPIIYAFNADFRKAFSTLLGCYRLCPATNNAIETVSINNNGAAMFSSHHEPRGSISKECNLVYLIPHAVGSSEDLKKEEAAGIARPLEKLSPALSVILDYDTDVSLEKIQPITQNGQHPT
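Antagonism measured as reduced calcium response to an EC80 dopamine addition following 180 s compound pre-read; cells were inducible HEK293 Trex D1 plated overnight at 30 C, read kinetically at 1 cycle/sec.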
D1 ag: human D1 receptor agonism | P21728 | HEK293 T-REx D1 cells, calcium flux, agonist mode | activation, % at 2 µM | 360,000 tested, 1% active | AID 504660; in the data active means activation above about 30%; further: 0% is about no effect
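Agonism was scored from calcium flux recorded over 180 s (1 read/s) after pintool compound addition, following a 10-cycle baseline. Cells were inducible force-coupled HEK293 TREx D1, plated overnight at 30 C and loaded with no-wash calcium dye.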
DRD3 agonist: D3 dopamine receptor (human) agonism; 410,000 tested, 0.58% active; max activation, %; D3R DiscoveRx beta-arrestin cells, luminescence, 90 min; AID 652048; in the data active means max activation above about 30%; further: 0% is about no effect
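Cells at 1500/well, incubated overnight, then treated with pinned compounds (dopamine as control) for 90 min at 37 degrees C. DiscoveRx reagent added for 30 - 60 minutes at room temperature; luminescence read.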
D3 antag: D3 dopamine receptor (human) antagonism | D3R cells, DiscoveRx beta-arrestin luminescence, antagonist mode; hits give low values | max response, negative = inhibition, % | 360,000 tested, 2.5% active; in the data active means max response below about -50%; inconclusive means no clear call, values can overlap the other calls; further: on the % scale 0 is the no-effect control and ±100 the full control effect
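Cells plated overnight at 1500 cells/well, then exposed to library compounds with dopamine controls for 90 minutes at 37 degrees C. DiscoveRx reagent added for 30–60 minutes at room temperature; luminescence read, quantitative HTS format.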
D1 potentiator: potentiators of human D1 dopamine receptor | P21728 | potentiation, % at 10 µM | HEK293 TREx D1 cells, calcium flux, dopamine EC20 potentiation | 360,000 tested, 0.036% active; in the data active means potentiation above about 30%; further: 0% is about no effect
The depositor's hits bear a star; ? = inconclusive; · = no result shown. Most compounds without a hit are left out; they make up all but 6% or so of the library.

SMILES	D1 antagonist	D1 ag	DRD3 agonist	D3 antag	D1 potentiator
CC(=O)Nc1nc(N)n(-c2ccccc2)n1	3	1	-3	30	-5
COCCCNC(=O)CC[C@H]1O[C@@H](n2cnc3c(NC(=O)c4ccccc4)ncnc32)[C@H](O)[C@@H]1O	·	·	5	9	·
Cc1cccnc1C(NC(=O)C1CCN(CCCc2ccccc2)CC1)c1ccc(F)cc1 (centres undefined)	·	·	-20	-70*	·
CC(NC(=O)C1CCCN(C(=O)c2ccc(Cl)cc2)C1)c1cccc(C(F)(F)F)c1 (centres undefined)	-37*	12	-7	-21	·
Cc1cc(C)cc(NC(=O)N2CCN(C(=O)c3nsc4ccccc34)CC2)c1	9	0	4	·	5
CCn1c(SCC(=O)Nc2ccccc2F)nnc1-c1ccoc1C	-14	0	-25	-55*	-4
Fc1ccc(-c2cc(C(F)(F)C(F)F)[nH]n2)cc1	-48*	64*	-3	13	-15
COc1cccc(NC(=S)N2CCC(Cc3ccccc3)CC2)c1	-37*	1	-6	-13	-3
Cc1cc(Cl)c(OCCCNCc2ccccc2)c(Br)c1	29	32*	-11	-62*	3
CCCSc1nsc(NC(=O)CC)n1	1	7	8	0	1
Cc1c(C(=O)OCC(C)C)[nH]c2c1C(=O)CC(c1ccco1)C2 (centres undefined)	-3	5	-11	-53*	4
O=C(CCc1nnc2n(CCc3ccccc3)c(=O)c3ccccc3n12)NCCCN1CCCCC1	-56*	0	5	28	-6
O=C(N/N=C\c1ccc(-c2ccccc2[N+](=O)[O-])o1)C1COc2ccccc2O1 (centres undefined)	-36*	1	3	4	-6
C=CCOC(=O)C1=C(C)NC(SCC(=O)Nc2nccs2)=C(C#N)C1c1cccs1 (centres undefined)	-75*	2	3	7	-22
Cc1ccc(NC(=O)CN(C)C(=O)c2ccc(C(F)(F)F)cc2)cc1	-32*	-1	-4	-19	-1
Cc1ccc(N2C(=O)c3ccccc3C2=O)cc1	-23	-1	1	?	-11
Cn1nnnc1SCCNCc1ccc(OCc2ccccc2Cl)cc1	-5	98*	23	·	-1
CCCOc1cccc(C(=O)NC(=S)Nc2ccc(N3CCN(C)CC3)cc2)c1	15	4	-14	-24	-10
CCOC(=O)c1cc(-c2ccccc2)n(CC(=O)NCc2ccccc2OC)c1C	-5	1	-2	·	-3
COc1ccc(OC)c(C2c3c(oc4ccc(C)cc4c3=O)C(=O)N2CCCN(C)C)c1 (centres undefined)	·	6	-4	·	-1
COc1ccc2cc(CNc3ccc(OC)c(OC)c3)c(=O)n(CC(=O)Nc3ccc(C)cc3)c2c1	-29	1	1	·	-4
Fc1ccc(COc2cccc(CNCc3ccncc3)c2)cc1	-6	11	34*	15	-2
COc1ccc(CCNCc2cc(C)n(-c3ccc(OC)cc3)c2C)cc1	-6	55*	-1	7	-8
COc1ccccc1Cc1c(-c2cccc(Cl)c2)nc2ccc(Br)cn12	·	·	-21	-83*	·
Cc1ccc(NC(=O)Cc2ccc(Cl)cc2)cc1S(=O)(=O)N1CCCCCC1	-2	3	1	6	0
SMILES	D1 antagonist	D1 ag	DRD3 agonist	D3 antag	D1 potentiator
COc1ccc(CCNC(=O)CSc2nnnn2-c2ccccc2OC)cc1OC	-52*	14	-7	?	-7
CCN(CC)CCCN(Cc1cc2ccc(C)c(C)c2[nH]c1=O)C(=O)NC1CCCCC1	14	0	-55	-57*	-7
c1csc(-c2nc(CN3CCSCC3)cs2)c1	1	2	-35	-58*	-14
NS(=O)(=O)c1ccc(N=Nc2c[nH]c(=O)c(O)c2)cc1	1	3	-11	-66*	4
CCC(C)(C)C(=O)Nc1cc([N+](=O)[O-])ccc1Cl	-6	2	1	-5	-7
Cc1cccnc1C(NC(=O)C1CCN(Cc2ccc(Oc3ccccc3)cc2)CC1)c1ccc(F)cc1 (centres undefined)	·	·	-14	-67*	·
O=c1oc2cc(O)ccc2cc1-c1nnc(Nc2ccccc2F)s1	-4	405*	12	·	16
CN(Cc1ccccc1)CC(O)COc1ccc(CNCCc2cccnc2)cc1 (centres undefined)	4	8	-10	-7	-6
O=C(NCc1ccccc1Cl)c1cnc2sc(N3CCCCC3)nn2c1=O	4	2	5	·	-1
OC(COc1ccccc1)CN1CCN(c2ncccn2)CC1 (centres undefined)	-4	4	-33	?	-2
Cc1ccc(C(=O)NN2C(=O)c3ccc(S(=O)(=O)c4ccc(C(=O)O)cc4)cc3C2=O)cc1	-43*	2	-8	7	-10
COc1ccc(NC(=O)CCCNC(=O)Cn2cnc3sc(C)c(C)c3c2=O)cc1Cl	5	3	-2	9	-4
N#CCC(=O)N/N=C/c1cc([N+](=O)[O-])ccc1N1CCCC1	-8	2	-9	-26	-2
COc1ccc(-n2nnnc2C(c2cccc(OC)c2OC)N2CCN(C/C=C/c3ccccc3)CC2)cc1 (centres undefined)	·	·	-9	-86*	·
CCOC(=O)C(=O)Nc1nnc2n1CCS2	3	0	3	·	-2
CSCCCN1CCCC(CO)(Cc2ccccc2F)C1 (centres undefined)	20	2	-7	-56*	-1
CCCc1cc(=O)[nH]c2nnc(SCC(=O)N3CC(C)OC(C)C3)n12 (centres undefined)	-65*	3	6	13	-2
CCCCc1c(-c2ccccc2OC)ncn1Cc1cccc(-c2ccccc2)c1	·	·	-21	-108*	·
CCOc1ccc(CNC(=O)c2cccn2-c2nnc(N3CCCCC3)s2)cc1OC	-2	1	-12	·	-1
Cc1cn2c(=O)cc(COc3ccc(NC(=O)c4ccc(C(C)(C)C)cc4)cc3)nc2s1	-22	2	51*	·	-1
